This note sets out measurements from PubChem BioAssay AID485314 (National Center for Advancing Translational Sciences (NCATS), 2010).

Hit rate of the full screen: of about 340,000 compounds, about 4,500 (1.3%) were called active. Where a call stands in place of a potency, no number is given. Inconclusive results (about 5%) are left out. The sample holds actives, similar compounds and a random draw of the others, so the mix is not that of the screen. Calls follow the shape of the dose curve; as a rule, active = well fitted inhibition curve with a large enough effect; inconclusive = small, poorly fitted or top-dose-only effect, or another doubt; inactive = no such curve, though single readings can be large or run the other way.
Potency is read from the fitted curve at half-maximal effect.

In this assay the target is DNA polymerase beta (Homo sapiens) (UniProt P06746). Nature of the assay: qHTS Assay for Inhibitors of DNA Polymerase Beta. As to conditions: Pol beta primer extension/strand displacement, fluorescence kinetic; series mostly up to 114 µM. The source says: The base excision repair system in human cells is a target for therapeutic modulation of the response to irradiation treatment and DNA-damaging drugs. A key enzyme in this system is the bi-functional DNA polymerase known as DNA polymerase Beta (Pol Beta). The following is a homogeneous kinetic assay to study the primer extension and strand-displacement reaction catalyzed by pol beta.
A stepwise description of the 1536-well assay is shown in next Table. Three microliters of reagents (buffer in column 3 and 4 as negative control and 10 nM Pol beta in columns 1, 2, and 5-48) was dispensed into 1,536-well black solid-bottomed plate. Compounds (23 nL) were transferred via Kalypsys pin tool equipped with 1536-pin array (10 nL slotted pins, V&P Scientific, San Diego, CA). The plates were incubated for 15 min at room temperature, and 1 uL substrate (50 nM final concentration) were added to start the reaction and immediately read at 0 min read on Viewlux reader. The plate were further incubated for 10 min at room temperature, and then read on Viewlux again. Throughout the screen, reagent bottle and all liquid lines were chilled and made light-tight to minimize reagent degradation. All screening operations were performed on a fully integrated robotic system (Kalypsys, San Diego, CA) containing one RX-130 and two RX-90 anthropomorphic robotic arms (Staubli, Duncan, SC). Library plates were screened starting from the lowest and proceeding to the highest concentration, and a double-dipping step of the highest concentration was required to access higher concentrations of compounds. Vehicle-only plates, with DMSO being pin-transferred to the entire column 5-48 compound area, were inserted uniformly at the beginning and the end of each library in order to monitor for and record any shifts in the background, which can be affected by reagent dispensers or loss in enzyme activity overtime. Screening data were corrected, normalized, and concentration-effect relationships were derived by using publicly-available curve fitting algorithms developed in-house (http://ncgc.nih.gov/pub/openhts). A four parameter Hill equation was fitted to the concentration-response data by minimizing the residual error between the modeled and observed responses.
(In general: qHTS replaces the single test concentration by a dilution series.)
Turning to `Clc1ccc(CSc2nncn3c2cc2occc23)cc1`, the Potency was 31.6 µM (active).
Under `O=C(Cn1cnc2ccccc21)N/N=C/c1ccco1` stands “inactive”; under `O=c1c2ccccc2oc2nc(C3CCCCC3)n(Cc3ccco3)c(=O)c12`, “inactive”.
On to `O=C(C1CCC(Cn2c(=O)c3sccc3n(Cc3ccccc3F)c2=O)CC1)N1CCCCC1` (stereo not drawn), for which the Potency entry was “inactive”.
Under `CCCS(=O)(=O)Nc1cccc(-c2cn3ccsc3n2)c1` stands “inactive”; under `O=C(Nc1nnc(Cc2ccccc2)s1)c1cnccn1`, “inactive”.
Turning to `CCN1CCN(CCCNC(=O)c2ccc3c(c2)sc2nc(-c4ccc(OC)cc4)cn23)CC1`, the Potency result is “inactive”.
Regarding `O=C1Cc2cc(S(=O)(=O)Nc3ccc(OC(F)(F)F)cc3)cc3c2N1CCC3`, the Potency entry is “inactive”.
The value for `CC(C)c1ccc(NS(=O)(=O)c2ccc3[nH]cc(C(=O)NC4CCCC4)c(=O)c3c2)cc1` was 20 µM (active); that for `COc1ccc2nc(SCc3ccccc3)nc(C)c2c1` was “inactive”; that for `CC(C)c1ccc(NC(=O)Cn2ncc3ccccc32)cc1` was “inactive”.
The value for `CCS(=O)(=O)c1cc([N+](=O)[O-])c(Sc2ccccc2N)s1` was “inactive”.
Under `Cc1ccc(-c2cc(C(=O)NN)n[nH]2)o1` stands “inactive”; under `CC1=Nc2cc(C(=O)NCc3ccc(C)cc3)ccc2Sc2ccc(Cl)cc21`, “inactive”.
As to `COc1ccc(N2CCN(c3nc(-c4ccccc4F)nc4ccccc34)CC2)cc1`, the Potency entry is “inactive”.
The value for `CCN1CCN(C(c2ccc(C)cc2)c2c(O)cc(C)n(Cc3ccco3)c2=O)CC1` (stereo not drawn) was “inactive”; that for `Cc1ccc(-c2cc(C(=O)N/N=C/C=C/c3ccccc3)n[nH]2)o1` was 17.8 µM (active).
The value for `CC(=O)c1ccc(NC(=O)CCc2nc(-c3ccc(C)cc3)no2)cc1` was “inactive”; that for `O=C(CNS(=O)(=O)c1cccs1)N1CCN(c2ccccc2Cl)CC1` was “inactive”; that for `Cc1cc(NC(=O)CSc2nc3cc(Cl)ccc3c(=O)n2Cc2ccco2)no1` was “inactive”.
Turning to `O=C(CSCc1cnn(-c2ccccc2)c1-n1cccc1)NCc1ccc(Cl)cc1`, the Potency result was “inactive”.
The value for `COc1cccc(NC(=O)CSC2=Nc3ccccc3C3=NC(CC(=O)NC4CCCCC4)C(=O)N23)c1` (stereo not drawn) was “inactive”; that for `O=C(NCCc1ccco1)c1nn(Cc2ccccc2)c(=O)c2ccccc12` was 44.7 µM (active).
The value for `CC(=O)c1ccc(S(=O)(=O)N2CCC3(CC2)OCCO3)cc1` was “inactive”; that for `CCOC(=O)c1c(NC(=O)c2ccc(S(=O)(=O)N(CC)CC)cc2)sc2c1CCCCC2` was “inactive”; that for `Cc1cccc(NC(=O)c2nnn(CC(=O)Nc3ccc(C(C)C)cc3)c2N)c1C` was “inactive”.
In the case of `CN(C)CCNC(=O)c1[nH]nc2c1CCc1ccccc1-2`, the Potency result was “inactive”.
As to `Cc1cc(C(=O)OCC(=O)NCc2ccco2)c(C)n1-c1ccccc1`, the Potency is 22.4 µM (active).
